Assay outcomes deposited in PubChem by National Center for Advancing Translational Sciences (NCATS).
IP6K1 inh – inhibitors of human IP6K1. AID 1645851. activity change, % (series mostly up to about 58 µM). IP6K1 kinase, ADP-Glo luminescence, 2 h; active compounds read low. actives 0.81% (n = 140,000); in the data active = activity change below about -25%; also: % is scaled to controls: 0 for no effect and ±100 for the full control effect
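ADP-Glo luminescence measures ADP made by human IP6K1 during a 2 h RT reaction with ATP/IP6 (mix at 1.3 mM/130 uM); top library doses 57.5 and 19.1 uM final.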
KDM5B inh – inhibitors of human KDM5B histone demethylase. Q9UGL1. KDM5B demethylase, FDH-coupled NADH fluorescence (FDH is formaldehyde dehydrogenase). Potency, µM (series often up to 57.7 µM), usual class: inhibitors. actives 2.6% (n = 220,000). AID 1347165; also: potency is read from the fitted curve at half-maximal effect; 0% is about no effect; nearly all actives have a fitted effect of over 70% in size
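Measured: NADH fluorescence change, 30 min, RT. System: KDM5BΔAP 200 nM final, H3K4me3 peptide, α-KG, Fe(II), ascorbate, NAD⁺ plus FDH, pH 7.5 HEPES. Compounds: titrated, 10 min pre-incubation with enzyme.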
IP6K1 conf – human IP6K1 inhibition, confirmatory; Potency, µM (highest dose often 49 µM), for inactives: at the top dose activity change, negative = inhibition, most hits filed as inhibitors; shares compounds with IP6K1 inh; actives 13% (n = 1,200); recombinant IP6K1 kinase, ADP-Glo luminescence, 2 h; also: potency is read from the fitted curve at half-maximal effect; % is scaled to controls: 0 for no effect and ±100 for the full control effect; nearly all actives have a fitted effect of over 65% in size
Active calls of the source: *; i = inactive; ? = inconclusive; . = no result shown; [ ] = dose if it differs, or a comment. In the library only some 2.7% were active in any assay of this set; here they are far more common. Unless noted, calls follow the shape of the dose curve; as a rule, active = well fitted inhibition curve with a large enough effect; inconclusive = small, poorly fitted or top-dose-only effect; inactive = no such curve, though single readings can be large or run the other way.

SMILES	IP6K1 inh	KDM5B inh	IP6K1 conf
CC1Cc2cc(/C=C3/SC(=S)N(C)C3=O)ccc2O1 (stereo not given)	.	i	.
CCn1c2ccccc2c2cc(CN3CCN(Cc4ccccc4C)CC3)ccc21	-28*	?	5%
CCCCn1c(=O)[nH]c(=O)c2c1nc(CSc1nnnn1C)n2CCC	.	i	.
CNC(=O)c1cccc(-c2cnc3[nH]cc(CC(=O)N(C)c4ccccc4)c3c2)c1	-29*	i	?
O=C(c1cccc(Cl)c1)N(Cc1cccc(F)c1)C1CCS(=O)(=O)C1 (stereo not given)	-37*	i	-14%
CN(C)C[C@@H]1CN(c2ncccn2)C[C@H]1NC(=O)NCCc1ccccc1	3	?	.
CN(C)C[C@@H]1CN(c2ncccn2)C[C@H]1NC(=O)c1ccccc1C(F)(F)F	21	22µM*	.
CCSC(SCC)C(O)C(O)C(O)C(C)O (stereo not given)	.	i	.
Cc1nc2c(OCC(=O)OC(C)(C)C)cccn2c(=O)c1-c1cc(C)n(-c2cccc(F)c2)n1	2	?	.
COc1ccc(-n2c(=O)c3c4c(sc3n(Cc3cc(=O)n5c(C)cccc5n3)c2=O)CCC4)c(OC)c1	-39*	?	-10%
COC(=O)C1=C(C)NC(=O)CC1C(=O)Nc1ccc(F)c(Cl)c1 (stereo not given)	.	i	.
O=C(c1ccc2oc(-c3ccc(C(F)(F)F)cc3)nc2c1)N1CCOCC1	1	i	.
C[C@@H]1C(=O)O[C@H]2[C@H]1CC[C@@]1(C)Cc3sc(NC(=O)c4c(F)cccc4F)nc3[C@@H](C)[C@H]21	-12	?	.
CN(C)C[C@@H]1CN(C)C[C@H]1NC(=O)c1cnccn1	-8	i	.
O=C(NCc1ccc(F)cc1)c1cc(-c2ccc(Cl)cc2Cl)c2cccn2n1	-6	i	.
CCOc1cc(CNc2ccc(O)cc2)cc(Br)c1OCc1ccccc1	-43*	?	?
COc1ccc(-c2cc(N3CCCC(NC(=O)c4cccc(C)c4)C3)n[nH]2)cc1 (stereo not given)	0	i	.
CC(NC(=O)CSc1ccccc1)c1ccc2c(c1)OCCO2 (stereo not given)	.	i	.
CCOc1ccc(/C=C(\C#N)C(=O)Nc2sc3c(c2C(=O)OC)C(C(=O)OC)CC3)cc1OC (stereo not given)	-29*	?	2.9µM*
O=[S+]1([O-])NC2(CCN(CC3CCCC3)CC2)COc2ccccc21	15	79µM*	.
Cc1nnc(NC(=O)c2nc(S(=O)(=O)Cc3ccccc3)ncc2Cl)s1	-35*	?	-18%
COC(=O)[C@@H]1Cc2c([nH]c3ccccc23)[C@H]2C[C@@H](NCCO)C[C@@H](c3ccc(F)cc3)N21	-9	?	.
CCOC(=O)c1ccc(NC(=O)CC2C(=O)N(c3ccccc3)C(=O)N2Cc2ccc(C)cc2)cc1 (stereo not given)	-40*	i	?
COc1cc2ccccc2cc1C(=O)Nc1ccc2oc(-c3ccncc3)nc2c1	.	i	.
N#Cc1cc(NC(=O)C(=O)O)c(Cl)c(NC(=O)C(=O)O)c1	-35*	.	-23%
SMILES	IP6K1 inh	KDM5B inh	IP6K1 conf
COCCCNc1ccc(C(=O)N2CCC(CN3CCCC3=O)CC2)cn1	-57*	?	-7%
Cc1ccc(-c2cc(C(=O)NCc3c(C)cc(C)[nH]c3=O)c3c(c2)N(C)CCO3)cc1	-22	?	.
CSc1nc(C)cc(Nc2cccc(C(=O)O)c2)n1	-12	?	.
COCCCN1C(=O)CC[C@H]2CN(Cc3cc(CC(C)C)n[nH]3)CC[C@H]21	-2	i	.
COc1cccc(-c2ccc(NC(=O)C3=C(C(=O)O)CCC3)c(F)c2)c1	-27*	.	?
COCc1nc2nc(-c3ccccc3)c(-c3ccnc(OC)c3)cc2n1C	7	i	.
COc1ccc(CNC(=O)Cc2c(C)c3cc(Cl)c(OC)cc3oc2=O)cc1	.	i	.
CCOc1ccc(C2Cn3nnc(-c4nc(-c5ccncc5)no4)c3CO2)cc1 (stereo not given)	0	i	.
O=c1cc(-c2ccccn2)oc2c(NCc3ccc(F)cc3)nccc12	-15	?	.
O=C(O)CSc1cc(NS(=O)(=O)c2ccc(Br)cc2)c2ccccc2c1O	-76*	.	?
CCc1noc(-c2cccn3c(CNC(=O)c4c(F)cccc4Cl)nnc23)n1	35	28µM*	.
Cc1ccc(-c2nnc(C(C)Sc3nnc4ccccn34)o2)cc1 (stereo not given)	.	i	.
CC(=O)N1CCN(C(=O)Cc2ccc(Nc3ncc(F)c(Nc4ccc(C(=O)Nc5ccccc5Cl)cc4)n3)cc2)CC1	-30*	.	?
CCOc1ccc(NC(=O)COC(=O)c2nn(C)c(=O)c3ccccc23)cc1	.	i	.
CCCn1nc(C(=O)Nc2cccc(C(=O)Nc3cccc(C(F)(F)F)c3)c2)c2ccccc2c1=O	.	i	.
CN[C@H](CC(C)C)C(=O)N[C@H]1C(=O)N[C@@H](CC(N)=O)C(=O)N[C@H]2C(=O)N[C@H]3C(=O)N[C@H](C(=O)N[C@H](C(=O)O)c4cc(O)cc(O)c4-c4cc3ccc4O)[C@H](O[C@H]3C[C@](C)(N)[C@@H](O)[C@H](C)O3)c3ccc(c(Cl)c3)Oc3cc2cc(c3O[C@@H]2O[C@H](CO)[C@@H](O)[C@H](O)[C@H]2O[C@H]2C[C@](C)(NCc3ccc(-c4ccc(Cl)cc4)cc3)[C@@H](O)[C@H](C)O2)Oc2ccc(cc2Cl)[C@H]1O	-32*	.	?
CN(C)C[C@@H]1CN(c2ncccn2)C[C@H]1N	6	i	.
O=C(NC1CCCC1)NC1CCN(c2ccc3nnc(-c4ccccc4)n3n2)C1 (stereo not given)	-6	.	.
COCCNC(=O)c1cc(C2CC2)nc2c1c(C1CCNCC1)nn2C	-10	?	.
Cc1cc(F)c(C(=O)Nc2cccc(-c3nncn3C(C)C)n2)cc1-n1cnc(C2CC2)c1	-35*	.	?
COc1ccc(-c2cc(-c3cccnc3)c3cncn3c2)cn1	-15	?	.
COc1cc(/C=C(\C#N)C(=O)c2ccc(O)c(O)c2)cc(I)c1O	.	.	2.1µM*
COc1ccc(-c2noc(CCCC(=O)NCCc3noc(-c4ccccc4)n3)n2)cc1OC	-6	.	.
CCOc1ccc(C2c3c(oc4ccccc4c3=O)C(=O)N2c2nnc(C)s2)cc1OC (stereo not given)	-37*	i[11.5 µM]	-10%
O=C(Cc1cccc(Cl)c1)NC1CCN(c2nc3ncccc3o2)CC1	-13	?	.
SMILES	IP6K1 inh	KDM5B inh	IP6K1 conf
O=C(NCCc1ccccc1)C1CCCCN1Cc1ccc(-c2cccs2)cc1 (stereo not given)	-9	.	.
Cc1cc(-c2cc3c(cn2)CN(Cc2ccccc2O)CCN3)ccn1	-3	i	.
Cc1c(C(=O)CSc2nnc(C3CC3)n2C2CC2)sc2ccccc12	.	i	.
COc1ccc(OC)c(CN2CCNc3cc(-c4ccnc(C)c4)ncc3C2)c1	-27*	i	3%
O=C(O)C1CCCCC1C(=O)NC1CCN(Cc2ccccc2)CC1 (stereo not given)	.	i	.
COc1cccc(-c2cn3cc(C(=O)Nc4ccc(F)cc4)nc3s2)c1	7	.	.
Nc1ncnc2nc(SCC(=O)Nc3cccc(C(F)(F)F)c3)[nH]c12	.	i	.
O=C(NC1CCCC1)N1CCN(c2nccc(Nc3ccccc3Cl)n2)CC1	17	.	.
Cc1nn(-c2ccccc2)c2c1C(C)N(CC1CN(C(=O)c3ccccc3Cl)C1)C2=O (stereo not given)	15	.	.
Cn1ncc2c(C(=O)NC3CCOCC3)cc(-c3cccc(C(F)(F)F)c3)nc21	-3	.	.
Cc1ccc(S(=O)(=O)c2[nH]c(-c3ccccc3)nc2SCC(N)=O)cc1	8	i	.
CCc1ccc2oc(=O)cc(CN3CCN(CC)CC3)c2c1	.	i	.
c1cc(N[C@@H]2CCNC2)nc(-c2cnc3ccc(-c4cn[nH]c4)cn23)c1	-39*	.	?
C1=C(c2nc(-c3ccncc3)cc3c2ccn3Cc2cccnc2)CCOC1	-19	?	.
COCCNC(=O)c1cn2ccnc(-c3ccc(C)cc3)c2n1	20	i	.
Cc1cccn2c(CC(=O)N3CCn4nc(CO)cc4C3)cnc12	-18	?	.
CCc1noc(-c2nc(Cc3ccccc3C)no2)n1	5	i	.
